Records with an inconclusive call do not appear. Unmarked numbers belong to inactive results. The source made the active and inactive calls. Calls follow the shape of the full dose curve.
Assay: qHTS assay for small molecule agonists of the p53 signaling pathway - cell viability (AID 651633);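 also: p53RE-bla HCT reporter cells with a stable beta-lactamase p53 reporter; nearly all actives have a fitted effect of over 30% in size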
Conditions: p53RE-bla HCT-116 viability, ATP luminescence, 16 h; series mostly up to 83.3 µM; activity change, negative = cytotoxicity: at the top concentration
Excerpt: National Center for Advancing Translational Sciences [NCATS]
NIH Chemical Genomics Center [NCGC]
U.S. Environmental Protection Agency [EPA]
National Institutes of Environmental Health Sciences [NIEHS]
National Toxicology Program [NTP]
U.S. Food and Drug Administration [FDA]
p53, a tumor suppressor protein, is activated following cellular insult, including DNA damage and other cellular stresses. The activation of p53 regulates cell fate by inducing DNA repair, cell cycle arrest, apoptosis, or cellular senescence. The activation of p53, therefore, is a good indicator of DNA damage and other cellular stresses. […] The activation of the reporter gene under culture conditions can be detected by fluorescence intensity. This cell line was used to screen the Tox21 compound library in a 1536-well plate format and to identify agonists that activate the p53 signaling pathway.
Tox21 Assay Protocol Summary:
The p53RE-bla cells were dispensed at 4,000 cells/5 ul/well in 1536-well black wall/clear bottom plates using a Multidrop dispenser. After the assay plates were incubated at a 37 C/5% CO2 incubator for 5 hours, 23 nL of compounds dissolved in DMSO, positive controls or DMSO only was transferred to the assay plate by a pin tool. The plates were incubated at 37 C for 16 hours. After 1 uL of LiveBLAzerTM B/G FRET substrate was added using a Flying Reagent Dispenser, the plates were incubated at room temperature for 2 hours, and fluorescence intensity was measured by an Envision plate reader.
For cell viability readout that measures cytotoxicity, 4 ul/well of CellTiter-Glo reagent was added into the assay plates using a Flying Reagent Dispenser. After 30 min incubation at room temperature, the luminescence intensity in the plates was measured using a ViewLux plate reader.
% is scaled to controls: 0 for no effect and ±100 for the full control effect.

SMILES | activity change, negative = cytotoxicity | Potency
COC=O | 21.3% [at 8.08 µM] | –
O=C(O)COCC(=O)O | 11.9% [at 95.3 µM] | –
CCCCCCC/C=C/C=O | 2.84% | –
O=Cc1ccc([N+](=O)[O-])cc1 | -9.27% [at 95.3 µM] | –
O=C(O)c1cccc(C(=O)O)c1C(=O)O | 15.6% [at 95.3 µM] | –
SCCOCCOCCS | 0.75% | –
O=C(O)CNc1ccccc1 | 13.5% | –
O=C(O)c1ccccc1-n1cc(C(=O)O)c(=O)c2cc(Nc3c(F)cc(F)cc3Cl)c(Cl)cc21 | 1.82% | –
Cc1cccc(C)c1NC(=O)CN1CCCC1 | 14.3% | –
O=[N+]([O-])c1cccc(I)c1 | -11.1% | –
CC(O)C(C)O (stereo not given) | 9.48% [at 95.3 µM] | –
CCCC(=O)OCCC(C)C | 8.27% | –
C=CC(O)CCCCC (stereo not given) | 19.9% | –
C=CC(C)CCC=C(C)C (stereo not given) | 19.9% | –
COc1cc(CNC(=O)CCCC/C=C/C(C)C)ccc1O | – | inactive
Cc1c(N=C=O)cccc1N=C=O | 20.2% [at 95.3 µM] | –
CCCCOc1ccc(N)cc1 | 23.1% | –
CCCCCO | -18% | –
COc1cccc([C@H](O)C2CCN(CCc3ccc(F)cc3)CC2)c1OC | 6.99% | –
CC(C)Cc1nccs1 | 16.2% [at 95.3 µM] | –

SMILES | activity change, negative = cytotoxicity | Potency
CC(C)NC(=O)c1ccccc1N | 13.2% | –
CCc1ccc(C(=O)C(C)CN2CCCCC2)cc1 (stereo not given) | -8.07% | –
Nc1ccc(-c2ccc(F)cc2)cc1 | -8.75% | –
CCCN(C1CCN(C(=O)C2CCNCC2)CC1)[C@@H]1CCc2ccc(OC)cc2C1 | 9.25% | –
COc1ccc(/C=C/S(=O)(=O)NC(=O)c2ccc(C)cc2Cl)cc1 | 7.6% | –
CCCCOC(=O)CC#N | 16.9% [at 95.3 µM] | –
CCCCCCCCCCCCSCCOCCO | 26.2% | –
CCC[Si](OC)(OC)OC | -18% | –
CCn1nc(Cc2ccccc2)cc1C1CCN(C[C@H]2C[C@H](N(C)[C@@H](C(=O)O)C(C)C)C[C@@H]2c2cccc(F)c2)CC1 | 17% | –
O=C(c1ccc(Cl)cc1)c1ccc(Cl)cc1 | -10.3% | –
COc1ccc(/C=C/c2cc(OC)cc(=O)o2)cc1 | 20.7% | –
COC(=O)/C=C/C(C)=C\C=C\C(C)=C\C=C\C=C(C)\C=C\C=C(C)\C=C\C(=O)O | 4.18% | –
N#CCCCC(C#N)CCC#N (stereo not given) | 15.8% | –
CC/C=C/CCO | 13.1% [at 95.3 µM] | –
Cc1c(-c2cccnc2)c2ccccc2n1CCCCC(=O)O | 18.9% | –
CC1(C)[C@@H]2CC[C@]3(C2)[C@@H]1C(=O)CCC3(C)C | -16.4% | –
CCc1cnc(C(=O)O)c(C(=O)O)c1 | 12.3% [at 95.3 µM] | –
CCN(CCCCOC(=O)c1ccc(OC)c(OC)c1)C(C)Cc1ccc(OC)cc1 (stereo not given) | -13.1% [at 39.1 µM] | –
CC(C)CC(C)(C)C | -14.3% [at 95.3 µM] | –
CCCCCCCCCCCC(=O)OCC | -3.03% | –

Reference: PubChem BioAssay (Tox21)
